The values that follow come from PubChem BioAssay.

The source made the active and inactive calls.

Assay [1] concerns Plasmodium falciparum Sir2 (PF13_0152, Sir2A). In words: Plasmodium falciparum Sir2A binding compounds – biochemical, small-molecule microarray, 635 nm fluorescence, primary screen (AID 1098).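 Note: score merges spot fluorescence intensity with its signal-to-noise ratio.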 As to conditions: fluorescence 635 nm, higher = more signal.
Assay [2] is described as follows: probe aDKK1 binding to arrayed compounds – biochemical, biotinylated probe, 635/667 nm fluorescence, primary screen (AID 1099).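 Note: score merges 667nm spot fluorescence with signal to noise across triplicate slides.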 The settings on record: small-molecule microarray, higher = more signal.
The nature of assay [3]: probe aCHRDL2 binding to arrayed compounds – biochemical, biotinylated probe, 635/667 nm fluorescence, primary screen (AID 1100). As to conditions: small-molecule microarray, higher = more signal.
A short description of assay [4]: change in splice reporter luminescence, either direction, cell-based, HEK293, spliceosome inhibition project, primary screen (AID 1101).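 Note: HEK293 cells carrying a splicing-competent luciferase reporter gene; test concentration not given here.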 As to conditions: HEK293 splicing luciferase reporter, 24 h, higher = more signal, called active from +8 up or from −8 down. In general terms: In a reporter assay the amount or activity of a reporter protein is the signal.
Assay [5] addresses Fibroblast growth factor 10 (Homo sapiens) (UniProt O15520). As to the kind of experiment: compounds binding fibroblast growth factor 10 – biochemical, small-molecule microarray, 635 nm fluorescence, primary screen (AID 1102). The settings on record: FGF10 binding, fluorescence 635 nm, higher = more signal.
Assay [6] deals with glycogen synthase kinase-3 (GSK3A per assay name; protocol says GSK3B). As to the kind of experiment: compounds binding glycogen synthase kinase-3 – biochemical, small-molecule microarray, 635 nm fluorescence, GSK3A, primary screen (AID 1103). Note: the record names both GSK3A and GSK3B. As to conditions: fluorescence 635 nm, higher = more signal.
Assay [7] deals with Epidermal growth factor receptor (Homo sapiens) (UniProt P00533). As to the kind of experiment: compounds binding epidermal growth factor receptor – biochemical, small-molecule microarray, 635 nm fluorescence, primary screen (AID 1104).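 Note: score merges 667 nm emission intensity with spot signal to noise over triplicate slides.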 The settings on record: EGFR binding, higher = more signal.
Assay [8] deals with Follistatin-related protein 3 (Homo sapiens) (UniProt O95633). In words: compounds binding follistatin-related protein 3 – biochemical, small-molecule microarray, 635 nm fluorescence, primary screen (AID 1105).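 Note: score merges emission near 667 nm and signal to noise per printed spot across three slides.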 The settings on record: FSTL3 binding, higher = more signal.
Assay [9] concerns the target Dickkopf-related protein 1 (Homo sapiens) (UniProt O94907). As to the kind of experiment: small molecules binding DKK1 protein – biochemical, small-molecule microarray, 635 nm fluorescence scan, primary screen (AID 1106).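 Note: score merges emission near 667 nm with signal to noise over three replicate slides.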 As to conditions: higher = more signal.
Assay [10] has as its system Inhibin beta A chain (activin A). As to the kind of experiment: small molecules binding activin A – biochemical, small-molecule microarray, 635 nm fluorescence scan, primary screen (AID 1107).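 Note: mouse activin A protein probed at 4.33 µg/mL on printed slides; score merges bound-protein fluorescence near 667 nm with spot signal-to-noise.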 The settings on record: INHBA, higher = more signal.
Assay [11] concerns Human papillomavirus type 1a protein E7 (residues 44-93). As to the kind of experiment: small molecules binding HPV E7 44-93 – biochemical, small-molecule microarray, residues 44-93, 635 nm fluorescence, primary screen (AID 1108).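 Note: E7 fragment applied at 1 µg/mL in TBST for 1 h at 4 C; score combines spot fluorescence with its signal to noise ratio.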 As to conditions: fluorescence 635 nm, higher = more signal.
Assay [12] can be described thus: hepatitis C replication reporter changes, two-sided – Huh7 cells, luciferase reporter, HCV replication inhibitor project, primary screen (AID 1109).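 Note: huh7 hepatoma cells harbouring a luciferase neomycin HCV replicon reporter; luciferase luminescence as measure of HCV replicon replication; test concentration not given here.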 As to conditions: Huh7 HCV replicon luciferase reporter, 48 h; higher = more signal.
The target of assay [13] is Left-right determination factor 2 (Homo sapiens) (UniProt O00292). As to the kind of experiment: small molecules binding LEFTY2 protein – biochemical, small-molecule microarray, 635 nm fluorescence scan, primary screen (AID 1110). As to conditions: higher = more signal.
In assay [14] the target is Calmodulin-1 (Homo sapiens) (UniProt P0DP23). In words: small molecules binding calmodulin-1 with EGTA – biochemical, small-molecule microarray, Cy5-labelled CALM1, profiling panel (AID 1111).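 Note: labelled calmodulin applied in Tris saline Tween buffer holding calcium plus EGTA and DTT.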 The settings on record: Cy5-CALM1 binding fluorescence, higher = more signal.
Assay [15] shares this target. In words: small molecules binding Ca-loaded calmodulin-1 – biochemical, small-molecule microarray, Cy5-labelled CALM1, plus calcium, artefact control for SMM control-protein annotation, profiling panel (AID 1112).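 Note: score merges spot fluorescence with signal to noise from triplicate slides.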 The settings on record: Cy5-CALM1 binding fluorescence, higher = more signal.
The nature of assay [16]: probe aWnt5a binding to arrayed compounds – biochemical, biotinylated probe, 635/667 nm fluorescence, primary screen (AID 1113).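 Note: score merges 667 nm fluorescence intensity with signal-to-noise per printed feature.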 As to conditions: small-molecule microarray, higher = more signal.
Assay [17] can be described thus: probe aShh binding to arrayed compounds – biochemical, biotinylated probe, 635/667 nm fluorescence, primary screen (AID 1114).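 Note: probe is biotin-labelled aShh protein from a stem cell growth factor screen; measures binding of labelled protein to compounds printed on the slide; score merges feature fluorescence at 667 nm with signal-to-noise.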 As to conditions: small-molecule microarray, higher = more signal.
A short description of assay [18]: probe aNog binding to arrayed compounds – biochemical, biotinylated probe, 635/667 nm fluorescence, primary screen (AID 1115).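 Note: probe is biotinylated aNog protein used at 0.15 µg/mL for 1 h at 4 C; z-score combines 667 nm fluorescence of each spot with its signal to noise.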 As to conditions: small-molecule microarray, higher = more signal.
For assay [19], the target named is Torsin-1A-interacting protein 1 (Homo sapiens) (UniProt Q5JTV8). As to the kind of experiment: compound microarray binding of lysate hLAP1 – cell lysate, small-molecule microarray, COS7 lysate, 635/667 nm fluorescence, primary screen (AID 1116). The settings on record: 635 nm fluorescence, higher = more signal.
The target of assay [20] is Alpha-bungarotoxin (Bungarus multicinctus) (UniProt P60615). As to the kind of experiment: compounds binding labelled alpha-BTX control protein – biochemical, small-molecule microarray, Alexa647 label, 635/667 nm fluorescence, artefact control for SMM control protein annotation, profiling panel (AID 1117). As to conditions: alpha-BTX-A647 binding fluorescence, higher = more signal.
Chain of Alpha-bungarotoxin (Bungarus multicinctus) (P60615 whole entry, looked up): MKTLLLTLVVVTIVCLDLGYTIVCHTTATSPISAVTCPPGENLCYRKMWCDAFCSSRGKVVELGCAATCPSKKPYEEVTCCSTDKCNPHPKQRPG

Chain of Dickkopf-related protein 1 (Homo sapiens) (O94907 whole entry, looked up): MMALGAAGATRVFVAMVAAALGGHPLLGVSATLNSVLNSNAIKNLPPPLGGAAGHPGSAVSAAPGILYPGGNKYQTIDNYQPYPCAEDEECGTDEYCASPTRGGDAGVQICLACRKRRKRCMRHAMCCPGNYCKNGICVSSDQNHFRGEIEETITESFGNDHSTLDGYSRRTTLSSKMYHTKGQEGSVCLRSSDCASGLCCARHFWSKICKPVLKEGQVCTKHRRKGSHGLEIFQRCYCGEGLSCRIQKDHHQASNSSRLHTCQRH
Chain of Left-right determination factor 2 (Homo sapiens) (O00292 whole entry, looked up): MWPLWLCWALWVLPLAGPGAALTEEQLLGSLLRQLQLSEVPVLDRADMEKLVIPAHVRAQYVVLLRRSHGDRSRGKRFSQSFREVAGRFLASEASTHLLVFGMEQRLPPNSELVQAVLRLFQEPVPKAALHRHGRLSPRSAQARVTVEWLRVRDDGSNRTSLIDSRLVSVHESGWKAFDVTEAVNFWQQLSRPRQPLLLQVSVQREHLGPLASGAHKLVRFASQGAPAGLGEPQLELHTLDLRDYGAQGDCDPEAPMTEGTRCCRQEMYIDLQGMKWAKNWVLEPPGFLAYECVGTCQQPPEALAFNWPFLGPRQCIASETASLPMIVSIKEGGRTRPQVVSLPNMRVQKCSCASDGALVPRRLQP
Chain of Epidermal growth factor receptor (Homo sapiens) (P00533 whole entry, looked up): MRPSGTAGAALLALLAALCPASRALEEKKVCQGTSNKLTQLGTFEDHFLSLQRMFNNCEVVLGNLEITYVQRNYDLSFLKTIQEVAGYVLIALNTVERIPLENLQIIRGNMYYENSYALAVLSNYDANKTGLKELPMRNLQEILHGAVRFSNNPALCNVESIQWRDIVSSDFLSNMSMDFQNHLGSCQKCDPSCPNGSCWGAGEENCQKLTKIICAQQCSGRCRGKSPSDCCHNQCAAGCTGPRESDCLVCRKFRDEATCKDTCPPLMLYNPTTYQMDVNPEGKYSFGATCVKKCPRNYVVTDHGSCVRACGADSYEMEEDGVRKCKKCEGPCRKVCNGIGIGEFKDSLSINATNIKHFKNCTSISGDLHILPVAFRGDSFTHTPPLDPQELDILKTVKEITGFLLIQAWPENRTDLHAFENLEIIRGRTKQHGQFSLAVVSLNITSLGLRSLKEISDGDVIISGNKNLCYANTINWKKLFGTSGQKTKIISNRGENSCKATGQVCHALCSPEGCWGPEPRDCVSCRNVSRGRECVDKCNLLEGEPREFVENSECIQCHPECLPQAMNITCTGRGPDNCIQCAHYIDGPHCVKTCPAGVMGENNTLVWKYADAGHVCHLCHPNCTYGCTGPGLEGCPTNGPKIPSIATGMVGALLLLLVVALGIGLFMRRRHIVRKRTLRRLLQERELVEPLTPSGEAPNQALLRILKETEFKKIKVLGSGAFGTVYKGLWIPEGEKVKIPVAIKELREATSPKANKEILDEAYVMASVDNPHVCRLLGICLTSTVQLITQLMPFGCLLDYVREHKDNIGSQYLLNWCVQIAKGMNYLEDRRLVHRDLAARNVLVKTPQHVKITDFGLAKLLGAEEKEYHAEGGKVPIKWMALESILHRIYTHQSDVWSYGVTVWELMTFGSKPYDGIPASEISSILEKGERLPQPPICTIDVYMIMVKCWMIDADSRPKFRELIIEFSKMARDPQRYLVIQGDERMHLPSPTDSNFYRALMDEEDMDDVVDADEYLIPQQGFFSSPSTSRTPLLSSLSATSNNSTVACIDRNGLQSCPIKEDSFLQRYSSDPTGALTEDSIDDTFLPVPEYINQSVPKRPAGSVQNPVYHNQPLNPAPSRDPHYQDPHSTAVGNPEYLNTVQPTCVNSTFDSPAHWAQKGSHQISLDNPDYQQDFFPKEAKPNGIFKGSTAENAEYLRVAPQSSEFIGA
Chain of Follistatin-related protein 3 (Homo sapiens) (O95633 whole entry, looked up): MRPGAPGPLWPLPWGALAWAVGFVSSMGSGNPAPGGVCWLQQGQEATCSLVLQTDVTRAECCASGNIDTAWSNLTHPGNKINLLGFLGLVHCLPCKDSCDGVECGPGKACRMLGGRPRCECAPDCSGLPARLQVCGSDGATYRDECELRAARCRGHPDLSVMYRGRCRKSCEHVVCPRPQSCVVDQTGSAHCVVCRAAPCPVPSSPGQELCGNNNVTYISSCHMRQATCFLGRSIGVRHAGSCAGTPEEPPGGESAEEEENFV
Chain of Torsin-1A-interacting protein 1 (Homo sapiens) (Q5JTV8 whole entry, looked up): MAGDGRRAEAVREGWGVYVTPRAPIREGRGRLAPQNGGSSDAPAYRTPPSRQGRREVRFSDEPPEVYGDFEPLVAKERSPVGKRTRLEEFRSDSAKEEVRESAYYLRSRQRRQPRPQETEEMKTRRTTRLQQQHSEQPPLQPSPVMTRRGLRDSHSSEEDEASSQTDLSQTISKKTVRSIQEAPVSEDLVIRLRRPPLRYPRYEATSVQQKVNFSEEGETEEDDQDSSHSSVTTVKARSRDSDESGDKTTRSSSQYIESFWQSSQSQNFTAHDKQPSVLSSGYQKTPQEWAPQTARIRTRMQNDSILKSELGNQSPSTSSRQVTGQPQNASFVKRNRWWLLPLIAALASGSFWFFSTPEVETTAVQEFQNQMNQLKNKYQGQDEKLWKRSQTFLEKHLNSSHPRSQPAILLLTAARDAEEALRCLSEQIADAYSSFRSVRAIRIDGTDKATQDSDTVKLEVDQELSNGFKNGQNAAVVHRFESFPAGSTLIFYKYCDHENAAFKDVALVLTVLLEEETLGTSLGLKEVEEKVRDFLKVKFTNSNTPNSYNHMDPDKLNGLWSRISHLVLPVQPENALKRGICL
Chain of Fibroblast growth factor 10 (Homo sapiens) (O15520 whole entry, looked up): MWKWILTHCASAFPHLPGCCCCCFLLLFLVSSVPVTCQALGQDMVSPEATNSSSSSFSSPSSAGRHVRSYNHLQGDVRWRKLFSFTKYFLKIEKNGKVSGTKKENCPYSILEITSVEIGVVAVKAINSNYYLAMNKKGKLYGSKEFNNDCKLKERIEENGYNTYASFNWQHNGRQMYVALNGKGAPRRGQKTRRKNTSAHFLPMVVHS

Turning to `CC(C)[C@@H](OCc1ccccc1)[C@H](C)C=NO[C@H](C)c1cn([C@H](CO)Cc2ccccc2)nn1`, the composite z-score in assay [1] was 0.45; in assay [2], -0.25; in [3], -0.566; in [5], 0.503; in assay [6], 0.562; in assay [7] it was 0.173. In addition, the composite z-score in assay [8] was 0.474; in [9], 0.804; in [10] it was -0.172; in assay [11] it was 0.639; in [13], 0.521; in assay [14], -0.211. Moreover, the composite z-score is -0.669 in [15]; -0.156 in assay [16]; -0.0709 in assay [17]; -0.216 in assay [18]; 0.113 in [19]; 0.263 in assay [20]. Further, the z-score in [4] is -0.652 (inactive); in assay [12] it was -2.09.
For `O=C(CS)NCCCCCNC(=O)[C@@H]1C[C@@H]2C(=O)N[C@@H](Cc3ccccc3)C(=O)N2[C@@H]1c1ccc(O)cc1`, the composite z-score in assay [1] is 1; in assay [2], 0.121; in assay [3], 0.526; in assay [5] it was 1.02; in [6], 1.17; in assay [7], -0.146. The composite z-score in assay [8] is 0.265; in assay [9], 0.325; in assay [10] it was -0.516; in assay [11] it was 0.985; in assay [13], 0.514; in [14], 0.283. The composite z-score in assay [15] is -0.11; in assay [16], 0.0004; in assay [17], 0.149; in assay [18] it was -0.122; in assay [19] it was 0.858; in [20], 1.48. Besides, the z-score is 0.339 (inactive) in [4] and -0.374 in assay [12].
Turning to `CC(=O)O[C@H]1C2=C(C(=O)[C@@H]3O[C@@H]31)[C@H]1C(C)O[C@@H]2[C@@]23C(=O)[C@@H]4O[C@@H]4[C@@H](O)C2=CO[C@H](C)[C@@H]13` (stereo not given in full), the composite z-score in assay [1] is 0.452; in [2], -0.475; in [3], -0.62; in assay [5] it was 0.374; in assay [6], -0.0186; in assay [7], 0.197. In addition, the composite z-score in [8] is -0.0861; in [9], 0.326; in assay [10], 0.702; in [11], -0.667; in assay [13], 0.552; in [14] it was -1.17. In addition, the composite z-score in assay [15] is -0.891; in assay [16] it was -0.101; in assay [17], -0.13; in assay [18] it was -0.18; in assay [19], -0.25; in [20], -0.858. Moreover, the values for the z-score in [4] and in assay [12] were 0.15 (inactive) and -2.66, respectively.
For `CCN1C(=O)[C@H]2[C@H]3[C@H](O)[C@H](O)CC(=NOCc4ccccc4)[C@@H]3CC[C@H]2C1=O`, the composite z-score in assay [1] is 0.119; in assay [2], 0.214; in [3], -0.585; in assay [5] it was 0.302; in assay [6], 0.478; in [7], 0.33. In addition, the composite z-score in [8] amounted to 0.51; in assay [9] it was 0.267; in assay [10], 0.383; in [11], 0.515; in assay [13] it was 0.609; in [14], 0.36. For the same compound, the composite z-score was -0.467 in [15]; -0.0819 in [16]; -0.349 in assay [17]; -0.551 in assay [18]; 0.138 in assay [19]; 0.29 in [20]. The z-score in assay [4] was -1.02 (inactive); in [12], -0.0462.
Consider `COC(=O)CC1OC1[C@H](C)[C@@H](OC)C(C)C` (stereo not given in full), for which the composite z-score is 0.505 in [1]; -0.0977 in [2]; -0.111 in [3]; 0.142 in assay [5]; -0.792 in assay [6]; 0.335 in assay [7]. Besides, the composite z-score in assay [8] was 0.0479; in assay [9] it was 0.82; in assay [10], 1.32; in assay [11], -0.792; in assay [13], 0.389; in assay [14], -0.723. Also, the composite z-score in [15] was -1.26; in [16] it was -0.1; in assay [17], -0.147; in [18] it was -0.487; in [19], 0.601; in [20], 0.93. For the same compound, the z-score in assay [4] is 0.743 (inactive); in [12], -0.0397.
In the case of `CC(=O)OC[C@H]1O[C@@H](ON=C[C@@H](C)[C@H](OCc2ccccc2)C(C)C)[C@H](OC(C)=O)[C@@H](OC(C)=O)[C@@H]1OC(C)=O`, the composite z-score in [1] was -0.0075; in assay [2], 0.129; in assay [3] it was 0.169; in assay [5] it was -0.167; in [6] it was 0.623; in assay [7], 0.338. In addition, the composite z-score in assay [8] is -0.39; in assay [9], -1.22; in [10] it was -1.82; in [11] it was 0.162; in assay [13], 0.619; in [14], 0.336. Moreover, the composite z-score was -0.815 in [15]; -0.0754 in [16]; -0.19 in assay [17]; -0.144 in assay [18]; -0.563 in [19]; 0.226 in assay [20]. For the same compound, the z-score in [4] was 0.14 (inactive); in assay [12], -0.518.
